From ChEMBL document CHEMBL3988442, “University of Dundee, Small-Polar-MMV Screening Library” (2021)
Screen size: about 48,000 compounds; about 13,000 (27%) showed an effect of 50% or more. The list shows a part of the results.

Test system: Wolbachia pipientis
Test: Anti-Wolbachia Cell-Based Screen
Format: functional
Design: scale not given: in the data most compounds retested in dose-response had high values
Conditions: 5 µM

**Q.** `CCNC(=O)c1ccc(N2CCCC(c3nccn3C(C)C)C2)nc1` (stereo not drawn) was tested. Which “Percent Effect” value did it give?
**A.** -0.11%

**Q.** With `OCC1(Cc2ccc(F)cc2F)CCCN(Cc2ccncc2)C1` (stereo not drawn) as the molecule, how does the “Percent Effect” value read?
**A.** -2.33%

**Q.** With `CN1CCCN(C[C@@H]2CN(c3nc(C(N)=O)cs3)C[C@@H]2CO)CC1` as the molecule, how does the “Percent Effect” value read?
**A.** 120.2%

**Q.** How did the “Percent Effect” value turn out when `CN(C)c1ncccc1C(=O)N1CCCN(c2cccnn2)CC1` was run?
**A.** -6.134%

**Q.** How did the “Percent Effect” value turn out when `C(=C\c1ccc(CN2CCCC2)cn1)/c1ccccc1` was run?
**A.** -4.188%

**Q.** With `Cc1ccccc1CC(C)(C)NC(=O)COc1cccc(C(N)=O)c1` as the molecule, how does the “Percent Effect” value read?
**A.** 8.164%

**Q.** Which “Percent Effect” value does the source give for `O=C(NCc1cccs1)c1nc2c(o1)CN(CC1CC1)C2.O=C(O)C(F)(F)F` here?
**A.** -6.948%

**Q.** With `O=C(Cc1ccc(F)cc1)N1CCCC(c2n[nH]c3nccnc23)C1` (stereo not drawn) as the molecule, how does the “Percent Effect” value read?
**A.** 91.78%

**Q.** For `CSc1cccc(CN2CCC(CCC(=O)NCCN(C)C)CC2)c1`, which “Percent Effect” value is on record?
**A.** -5.054%

**Q.** For `Cc1cccc(NC(=O)CNC(=O)c2ccccc2F)c1`, which “Percent Effect” value is on record?
**A.** -4.999%

**Q.** `O=C1CN(c2ccc(CNC(=O)NCCO)cc2)CCN1` was tested. Which “Percent Effect” value did it give?
**A.** 104.3%

**Q.** How did the “Percent Effect” value turn out when `Cc1ccccc1C(NC(=O)CCCS(C)(=O)=O)C(C)(C)C` (stereo not drawn) was run?
**A.** -11.53%

**Q.** For `Cc1ncsc1CN1C[C@@H]2COC[C@]2(C(=O)NCc2ccccn2)C1.O=C(O)C(F)(F)F.O=C(O)C(F)(F)F`, which “Percent Effect” value is on record?
**A.** -14.61%

**Q.** For `COCCN(C)CCN1CC2(CCN(C3CCCOC3)CC2)OC1=O` (stereo not drawn), which “Percent Effect” value is on record?
**A.** -0.4921%

**Q.** Which “Percent Effect” value does the source give for `Cc1ccc(N2CC[C@H]3OCC[C@@]3(C(=O)N(C)C)C2)nn1` here?
**A.** 116.6%

**Q.** Which “Percent Effect” value does the source give for `CC(c1ncc(C(C)(C)C)o1)N1CCN(Cc2ccc(Cl)s2)CC1` (stereo not drawn) here?
**A.** -10.01%

**Q.** With `COC(=O)NCC(=O)N1CCCCC1c1nc2cc(F)ccc2[nH]1` (stereo not drawn) as the molecule, how does the “Percent Effect” value read?
**A.** -29.13%

**Q.** `O=C(N1CCCC1)C12CC(CN1Cc1nccs1)C2` was tested. Which “Percent Effect” value did it give?
**A.** -16.8%

**Q.** With `CCNC(=O)NC1CN(Cc2ccncc2Cl)C[C@@H]1OC` (stereo partly drawn) as the molecule, how does the “Percent Effect” value read?
**A.** -18.14%

**Q.** How did the “Percent Effect” value turn out when `Cc1nc2c(c(NC3CC3)n1)CCN(C(=O)CCO)CC2.O=C(O)C(F)(F)F` was run?
**A.** -1.283%

**Q.** How did the “Percent Effect” value turn out when `Nc1cc(N2CCCC2c2cnccn2)ncn1` (stereo not drawn) was run?
**A.** -4.526%

**Q.** Which “Percent Effect” value does the source give for `CC(C)C(NC(=O)Nc1ccc(F)cc1)C(=O)N(C)C` (stereo not drawn) here?
**A.** 92.8%

**Q.** How did the “Percent Effect” value turn out when `O=C(NCCO)c1coc(CN2CCN(c3ccccc3F)CC2)n1` was run?
**A.** 7.764%

**Q.** How did the “Percent Effect” value turn out when `CCN(CC(=O)NC(C)C)C(=O)C(C)(C)c1ccc2c(c1)OCCO2` was run?
**A.** -2.563%

**Q.** How did the “Percent Effect” value turn out when `CCc1nc2n(n1)CC(NCc1nc(-c3cccnc3)no1)CC2` (stereo not drawn) was run?
**A.** -12.29%

**Q.** With `CCOCC(=O)N1C[C@H]2CN(CC3CC3)C(=O)[C@H]2C1` as the molecule, how does the “Percent Effect” value read?
**A.** -26.93%

**Q.** `CN(CCO)C[C@@H]1CN(C(=O)c2c(F)cccc2Cl)C[C@@H]1CO` was tested. Which “Percent Effect” value did it give?
**A.** -7.74%

**Q.** How did the “Percent Effect” value turn out when `CCCC(C#N)NC(=O)c1sccc1CC` (stereo not drawn) was run?
**A.** 99.07%

**Q.** With `CC(=O)N1Cc2ccccc2CC1C(=O)Nc1ccc(N(C)C)cn1` (stereo not drawn) as the molecule, how does the “Percent Effect” value read?
**A.** -0.765%

**Q.** `CC(NC(=O)NCc1cccnc1N(C)C)c1ccc(F)cc1` (stereo not drawn) was tested. Which “Percent Effect” value did it give?
**A.** 97.94%

**Q.** How did the “Percent Effect” value turn out when `COc1c(C2CCCN2C(=O)c2cc(C)on2)c(C)nn1C` (stereo not drawn) was run?
**A.** 99.28%

**Q.** `Cc1nc(CN2CCO[C@@H]3CN(C(=O)NC(C)C)CC[C@@H]3C2)cs1.O=C(O)C(F)(F)F` was tested. Which “Percent Effect” value did it give?
**A.** -13.31%

**Q.** How did the “Percent Effect” value turn out when `Cc1cc(CNC(=O)CCc2ccc(S(N)(=O)=O)cc2)no1` was run?
**A.** -2.333%

**Q.** Which “Percent Effect” value does the source give for `Cc1cccc(OCCCN2CCC(N(C)Cc3noc(C)n3)C2)c1` (stereo not drawn) here?
**A.** 112.7%

**Q.** `Cc1cc(C(=O)N(Cc2c(C)nn(C)c2C)C(C)C)nc(C)n1` was tested. Which “Percent Effect” value did it give?
**A.** 12.98%

**Q.** For `CNc1nc(C)c(C(=O)N2CCC(C(O)Cc3ccccc3)CC2)s1` (stereo not drawn), which “Percent Effect” value is on record?
**A.** 102.6%

**Q.** For `O=C1CCCN1CCc1nc(-c2ccsc2)no1`, which “Percent Effect” value is on record?
**A.** 3.312%

**Q.** For `CN(C(=O)C1CSCN1S(=O)(=O)c1ccc(F)cc1)C1CC1` (stereo not drawn), which “Percent Effect” value is on record?
**A.** 5.468%

**Q.** How did the “Percent Effect” value turn out when `O=c1cc(CNCc2ccc3c(c2)OCO3)nc2ccc(Br)cn12` was run?
**A.** 115.5%

**Q.** Which “Percent Effect” value does the source give for `CC(=O)N[C@@H]1CN(S(=O)(=O)Cc2ccccc2)C[C@H]1C(C)C` here?
**A.** 4.897%

**Q.** Which “Percent Effect” value does the source give for `CCc1nnc(SCC(=O)N2CCc3[nH]nc(C4CCC4)c3C2)o1` here?
**A.** 38.87%

**Q.** `COC[C@]12COC[C@H]1CN(Cc1ccc3c(c1)OCO3)C2.O=C(O)C(F)(F)F` was tested. Which “Percent Effect” value did it give?
**A.** 110.8%

**Q.** `Cc1[nH]c2ccccc2c1CCNc1ncnc2c1CCNCC2` was tested. Which “Percent Effect” value did it give?
**A.** -9.659%

**Q.** `CNC(=O)c1cc2c(nc1NCC(C)C)CCN(C)CC2.O=C(O)C(F)(F)F.O=C(O)C(F)(F)F` was tested. Which “Percent Effect” value did it give?
**A.** -3.691%

**Q.** With `Cc1cc(C(=O)N2CCN(Cn3cc(Cl)cn3)CC2)on1` as the molecule, how does the “Percent Effect” value read?
**A.** 0.1609%

**Q.** How did the “Percent Effect” value turn out when `COc1ccc(C)c2c1N(C(=O)c1cnc3onc(C)c3c1)CCC2` was run?
**A.** 2.409%

**Q.** How did the “Percent Effect” value turn out when `CC(=O)N1CCC(c2cc3c(ncn3C)c(-c3cnn(C)c3)n2)CC1` was run?
**A.** -10.45%

**Q.** With `CC(C)n1ccnc1C1CCN(C(=O)N2CCCC2)CC1` as the molecule, how does the “Percent Effect” value read?
**A.** -25.38%

**Q.** With `CCN1CC2(CC1=O)CN(C(C)=O)CCN(C(=O)NC)C2` (stereo not drawn) as the molecule, how does the “Percent Effect” value read?
**A.** 104.3%

**Q.** `CNC(=O)[C@@H]1C[C@H](N)CN1S(=O)(=O)c1cc(Cl)cc(Cl)c1O` was tested. Which “Percent Effect” value did it give?
**A.** -28.57%

**Q.** `Cc1cncc(C(=O)N(c2ccc(F)cn2)C2CCOCC2)c1` was tested. Which “Percent Effect” value did it give?
**A.** -4.438%

**Q.** With `CN(C)Cc1cc(=O)n2c(n1)CN(S(=O)(=O)C1CC1)CCC2.O=C(O)C(F)(F)F` as the molecule, how does the “Percent Effect” value read?
**A.** 96.54%

**Q.** For `CC(C)c1nn(C)c(N(C)C)c1CNC1CCN(CC2CC2)CC1`, which “Percent Effect” value is on record?
**A.** -26.39%

**Q.** Which “Percent Effect” value does the source give for `Cn1ncnc1-c1ccnc(N2CCC(C(O)c3cccs3)CC2)n1` (stereo not drawn) here?
**A.** -11.63%

**Q.** `O=C(O)C1(Oc2ccc3ccccc3c2)CCN(c2ncccn2)CC1` was tested. Which “Percent Effect” value did it give?
**A.** -9.781%

**Q.** `Cc1cnn(CC2CN(CC(=O)N3CCc4ccccc43)CCO2)c1` (stereo not drawn) was tested. Which “Percent Effect” value did it give?
**A.** -2.09%

**Q.** Which “Percent Effect” value does the source give for `Cc1c(C(=O)N[C@@H]2CC[C@@H](N3CCCC3)[C@@H]2O)[nH]c2ccc(F)cc12` here?
**A.** 79.42%

**Q.** With `O=C(CCC(=O)N1CCc2ccccc2C1)c1cccs1` as the molecule, how does the “Percent Effect” value read?
**A.** 11.35%

**Q.** How did the “Percent Effect” value turn out when `O=c1[nH]c(-c2ccc(Cl)cc2)nc2c1CCNC2` was run?
**A.** -17.05%

**Q.** `CC(NS(=O)(=O)CCCC#N)c1cccc(-n2cccn2)c1` (stereo not drawn) was tested. Which “Percent Effect” value did it give?
**A.** -70.87%

**Q.** Which “Percent Effect” value does the source give for `CN(CC(=O)NCc1ccccn1)CC1CCCN1c1cccnn1` (stereo not drawn) here?
**A.** -6.159%

**Q.** Which “Percent Effect” value does the source give for `CC(CNC(=O)N1CCN(Cc2ccon2)CC1)Cc1cccs1` (stereo not drawn) here?
**A.** -18.64%

**Q.** How did the “Percent Effect” value turn out when `CCOCCN1CCN(Cc2nnc(C3CC3)o2)CC1` was run?
**A.** -12.93%
